Test results taken from PubChem BioAssay (EPA / NIEHS).
Values joined by “and” are separate entries in the source; they are usually repeats but may differ in a detail not shown here. Equal values may be shown once. Inconclusive results are not listed. A structure can be active in one record and inactive in another. Active and inactive are the calls of the source. Rule for the calls, unless noted: active = hit-call score of the fitted dose curve at least 0.9, where 1 is the maximum; inactive = score below 0.9.

Tests used:
[1] = CCTE_Mundy_HCI_hNP1_CellTiter: CCTE's Cell Titer-Glo 2 Assay in human neuroprogenitor cells for Viability, Mundy Lab (AID 2284241; active = hit-call score of the fitted dose curve at least 0.9, where 1 is the maximum)
Summary of the method: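 Viability read as luminescent ATP content (CellTiter-Glo, 30 min room temperature) twenty-four hours after dosing, relative to DMSO. Cells: WA09-derived hNP1 neuroprogenitors on poly-L-ornithine/laminin, plated 40 to 44 hours before chemical.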

[2] = read-out: Interleukin 17F (IL17F), IL17F (gene 112744); assay: BSK_BT_xIL17F: BioMAP Diversity Plus: BT Assay for Interleukin 17F (IL17F) Biomarker Activity (AID 2284243); details: primary human B cells with PBMC
Summary of the method: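 Secreted IL-17F, read on LumineX xMAP beads, was taken as the endpoint. Cultures combined human B cells and peripheral blood mononuclear cells, sampled 24 hours after dosing, with DMSO serving as negative control.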

[3] = read-out: Actin alpha 1 (ACTA1), ACTA1 (gene 58); assay: BSK_MyoF_ACTA1: BioMAP Diversity Plus: MyoF Assay for Actin alpha 1 (ACTA1) Biomarker Activity (AID 2284244); details: primary human lung fibroblasts
Summary of the method: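 Human lung fibroblasts (MyoF system) dosed with test chemical for 24 h; α-SMA measured by ELISA. Gain of signal fitted relative to DMSO negative control as baseline.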

[4] = read-out: Interleukin 2 (IL2), IL2 (gene 3558); assay: BSK_BT_xIL2: BioMAP Diversity Plus: BT Assay for Interleukin 2 (IL2) Biomarker Activity (AID 2284245); details: primary human B cells with PBMC
Summary of the method: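 Human B cells co-cultured with PBMC, exposed to test chemical for 24 h. Secreted IL-2 quantified by Luminex xMAP bead immunoassay; activity fitted in the positive direction relative to DMSO vehicle baseline.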

[5] = read-out: Collagen IV, COL4A1 (gene 1282); assay: BSK_MyoF_CollagenIV: BioMAP Diversity Plus: MyoF Assay for Collagen IV Biomarker Activity (AID 2284247); details: primary human lung fibroblasts
Summary of the method: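 Primary human lung fibroblasts were exposed to test chemicals and sampled 24 h after dosing. Collagen IV levels were measured by ELISA and fitted in the positive direction against DMSO as negative control and baseline.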

[6] = read-out: Monokine induced gamma interferon (MIG), CXCL9 (gene 4283); assay: BSK_KF3CT_MIG: BioMAP Diversity Plus: KF3CT Assay for Monokine induced gamma interferon (MIG) Biomarker Activity (AID 2284248); details: primary human keratinocytes with fibroblasts
Summary of the method: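 ELISA read-out of MIG after 24 h chemical exposure of human skin primary co-culture (keratinocytes, foreskin fibroblasts). Gain of signal relative to DMSO negative control was analysed.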

[7] = read-out: Vascular cell adhesion molecule 1 (VCAM1), VCAM1 (gene 7412); assay: BSK_BF4T_VCAM1: BioMAP Diversity Plus: BF4T Assay for Vascular cell adhesion molecule 1 (VCAM1) Biomarker Activity (AID 2284249); details: primary human bronchial epithelial cells with fibroblasts
Summary of the method: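 Human bronchial epithelial cell and dermal fibroblast co-culture exposed 24 h. VCAM-1 measured by ELISA; parallel SRB total-protein staining for cytotoxicity. Fitted in positive direction relative to DMSO.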

[8] = read-out: Interferon-inducible T-cell alpha chemoattractant (ITAC), CXCL11 (gene 6373); assay: BSK_hDFCGF_ITAC: BioMAP Diversity Plus: hDFCGF Assay for Interferon-inducible T-cell alpha chemoattractant (ITAC) Biomarker Activity (AID 2284251); details: primary human foreskin fibroblasts
Summary of the method: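 Primary human foreskin fibroblasts (hDFCGF system) treated for 24 h; I-TAC quantified by ELISA. Gain-direction fitting versus DMSO; parallel SRB staining of total protein flagged overt cytotoxicity.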

[9] = read-out: Plasminogen activator inhibitor-1 (PAI1), SERPINE1 (gene 5054); assay: BSK_KF3CT_PAI1: BioMAP Diversity Plus: KF3CT Assay for Plasminogen activator inhibitor-1 (PAI1) Biomarker Activity (AID 2284252); details: primary human keratinocytes with fibroblasts
Summary of the method: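 Human primary keratinocyte/foreskin fibroblast co-culture was dosed with compound and sampled at 24 h. PAI-1 was quantified by ELISA, with activity fitted in the positive direction relative to DMSO vehicle as baseline.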

[10] = read-out: Interleukin-8 (IL8), CXCL8 (gene 3576); assay: BSK_KF3CT_IL8: BioMAP Diversity Plus: KF3CT Assay for Interleukin-8 (IL8) Biomarker Activity (AID 2284254); details: primary human keratinocytes with fibroblasts
Summary of the method: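 IL-8 read-out: ELISA, 24 h post-dose, human skin primary co-culture (keratinocytes + foreskin fibroblasts). DMSO = baseline; positive-direction fit.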

[11] = read-out: Plasminogen activator inhibitor-1 (PAI1), SERPINE1 (gene 5054); assay: BSK_MyoF_PAI1: BioMAP Diversity Plus: MyoF Assay for Plasminogen activator inhibitor-1 (PAI1) Biomarker Activity (AID 2284256); details: primary human lung fibroblasts;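 for outcome: PAI-1 protein level measured by ELISA in fibroblast cultures; PAI-1 read 24 h after compound addition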
Summary of the method: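 MyoF lung fibroblasts, human primary; compound 24 h; PAI-1 ELISA; positive-direction fit vs DMSO baseline; parallel SRB total-protein staining for cytotoxicity.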

[12] = read-out: CD69, CD69 (gene 969); assay: BSK_IMphg_CD69: BioMAP Diversity Plus: IMphg Assay for CD69 Biomarker Activity (AID 2284257); details: primary human endothelial cells with macrophages
Summary of the method: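 Human venular endothelial cells co-cultured with macrophages; CD69 quantified by ELISA 24 h after compound addition. Activity fitted in the positive direction relative to DMSO baseline; cytotoxicity tracked in parallel cultures via SRB total-protein staining.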

[13] = read-out: Eotaxin 3, CCL26 (gene 10344); assay: BSK_BF4T_Eotaxin3: BioMAP Diversity Plus: BF4T Assay for Eotaxin 3 Biomarker Activity (AID 2284258); details: primary human bronchial epithelial cells with fibroblasts
Summary of the method: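 Co-culture of human bronchial epithelial cells and dermal fibroblasts, exposed to chemicals for 24 h versus DMSO. Eotaxin-3 quantified by ELISA; cytotoxicity checked in parallel cultures by sulforhodamine B total-protein staining.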

[14] = read-out: Monocyte Chemoattractant Protein-1 (MCP1), CCL2 (gene 6347); assay: BSK_BF4T_MCP1: BioMAP Diversity Plus: BF4T Assay for Monocyte Chemoattractant Protein-1 (MCP1) Biomarker Activity (AID 2284259); details: primary human bronchial epithelial cells with fibroblasts
Summary of the method: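 Co-culture of bronchial epithelial cells and dermal fibroblasts dosed with chemical; MCP-1 measured by ELISA 24 h later. Activity fitted in positive direction versus DMSO; cytotoxicity checked by SRB staining in parallel cultures.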

[15] = read-out: Intercellular Adhesion Molecule 1 (ICAM1), ICAM1 (gene 3383); assay: BSK_BF4T_ICAM1: BioMAP Diversity Plus: BF4T Assay for Intercellular Adhesion Molecule 1 (ICAM1) Biomarker Activity (AID 2284260); details: primary human bronchial epithelial cells with fibroblasts
Summary of the method: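 Co-culture of human bronchial epithelial cells and dermal fibroblasts exposed 24 h to chemical; cell-surface ICAM-1 quantified by ELISA. Parallel SRB total-protein staining assessed cytotoxicity; activity fitted relative to DMSO.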

[16] = read-out: Interleukin-8 (IL8), CXCL8 (gene 3576); assay: BSK_MyoF_IL8: BioMAP Diversity Plus: MyoF Assay for Interleukin-8 (IL8) Biomarker Activity (AID 2284261); details: primary human lung fibroblasts
Summary of the method: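 Lung fibroblasts (human primary) → chemical exposure → 24 h → IL-8 measured by ELISA. Signal increase scored versus DMSO control.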

[17] = read-out: CD90, THY1 (gene 7070); assay: BSK_BF4T_CD90: BioMAP Diversity Plus: BF4T Assay for CD90 Biomarker Activity (AID 2284262); details: primary human bronchial epithelial cells with fibroblasts
Summary of the method: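 Co-culture of human bronchial epithelial cells and dermal fibroblasts, 24 h compound exposure. Cell-surface CD90 measured by ELISA relative to DMSO; parallel SRB total-protein staining for cytotoxicity.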

[18] = read-out: Interleukin-8 (IL8), CXCL8 (gene 3576); assay: BSK_BF4T_IL8: BioMAP Diversity Plus: BF4T Assay for Interleukin-8 (IL8) Biomarker Activity (AID 2284263); details: primary human bronchial epithelial cells with fibroblasts
Summary of the method: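 Human bronchial epithelial cells with dermal fibroblasts co-culture; IL-8 measured by ELISA 24 hours after dosing, fitted vs DMSO. Cytotoxicity tracked in parallel cultures by SRB total-protein staining.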

[19] = read-out: Decorin, DCN (gene 1634); assay: BSK_MyoF_Decorin: BioMAP Diversity Plus: MyoF Assay for Decorin Biomarker Activity (AID 2284265); details: primary human lung fibroblasts
Summary of the method: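 ELISA readout of decorin, 24 h post-dosing; primary human lung fibroblast (MyoF) culture; gain-of-signal fit vs DMSO baseline.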

[20] = CCTE_Mundy_HCI_Cortical_Synap_Neur_Matur_NeuronCount: CCTE's Synaptogenesis and Neurite Maturation Assay in rat cortical cells for Neuron Count, Mundy Lab (AID 2284242; active = hit-call score of the fitted dose curve at least 0.9, where 1 is the maximum)
Summary of the method: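 Rat primary cortical cells received AraC at DIV 5 to arrest glia, then were dosed with chemicals at DIV 7 through DIV 12. Fixed cells were stained for nuclei, MAP2 and synaptophysin, and neurons were counted by high-content imaging relative to DMSO.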

For `FC(F)(F)C(F)(F)C(F)(F)C(F)(F)C(F)(F)C(F)(F)I`, the outcome [1] was “inactive”, the outcome [2] was “inactive” and the AC50 [3] was 17.8 µM (active) and 30 µM (active). The outcome [4] was “inactive”, the AC50 [5] was 51.3 µM (active) and 47.7 µM (active) and the outcome [6] was “inactive”. For the same compound, the outcome [7] was “inactive”, the AC50 [8] was 47.4 µM (active) and the outcome [8] was “inactive”. The outcome [9] was “inactive”, the outcome [10] was “inactive” and the AC50 [11] was 38.6 µM (active) and 22.2 µM (active). The outcome [12] was “inactive”, the outcome [13] was “inactive” and the outcome [14] was “inactive”. For the same compound, the outcome [15] was “inactive”, the outcome [16] was “inactive” and the outcome [17] was “inactive”. For the same compound, the outcome [18] was “inactive” and the outcome [19] was “inactive”.

In the case of `Cc1cccc(O)c1C`, the outcome [2] was “inactive”, the outcome [3] was “inactive” and the outcome [4] was “inactive”. The outcome [5] was “inactive”, the outcome [11] was “inactive” and the outcome [16] was “inactive”. For the same compound, the outcome [19] was “inactive”.

For `OCc1c[nH]c2ccccc12`, the outcome [2] was “inactive”, the outcome [3] was “inactive” and the AC50 [4] was 1.81 µM (active). For the same compound, the outcome [5] was “inactive”, the outcome [11] was “inactive” and the outcome [16] was “inactive”. The outcome [19] was “inactive”.

With `FC(F)(F)COC(OCC(F)(F)F)OCC(F)(F)F` the outcome [2] was “inactive”, the outcome [3] was “inactive” and the outcome [4] was “inactive”. The outcome [5] was “inactive”, the outcome [6] was “inactive” and the outcome [7] was “inactive”. The outcome [8] was “inactive”, the outcome [9] was “inactive” and the outcome [10] was “inactive”. For the same compound, the outcome [11] was “inactive”, the outcome [12] was “inactive” and the outcome [13] was “inactive”. For the same compound, the outcome [14] was “inactive”, the outcome [15] was “inactive” and the outcome [16] was “inactive”. The outcome [17] was “inactive”, the outcome [18] was “inactive” and the outcome [19] was “inactive”.

For `OC(Cn1cncn1)(Cn1cncn1)c1ccc(F)cc1F`, the outcome [1] was “inactive”.

In the case of `c1ccc2cc3ccccc3cc2c1`, the outcome [1] was “inactive”.

With `FC(F)C(F)(F)COCC1CO1` (configuration not stated) the outcome [2] was “inactive”, the outcome [3] was “inactive” and the outcome [4] was “inactive”. For the same compound, the outcome [5] was “inactive”, the outcome [6] was “inactive” and the outcome [7] was “inactive”. For the same compound, the outcome [8] was “inactive”, the outcome [9] was “inactive” and the outcome [10] was “inactive”. For the same compound, the outcome [11] was “inactive”, the outcome [12] was “inactive” and the outcome [13] was “inactive”. For the same compound, the outcome [14] was “inactive”, the outcome [15] was “inactive” and the outcome [16] was “inactive”. The outcome [17] was “inactive”, the outcome [18] was “inactive” and the outcome [19] was “inactive”.

With `NNC(=O)c1ccncc1` the outcome [1] was “inactive” and the outcome [20] was “inactive”.

For `OC(O)(C(F)C(O)(O)C(F)(F)F)C(F)(F)F`, the outcome [1] was “inactive”, the AC50 [2] was 46.7 µM (active) and 30 µM (active) and the outcome [3] was “inactive”. For the same compound, the AC50 [4] was 40.6 µM (active) and 22.3 µM (active), the outcome [5] was “inactive” and the outcome [6] was “inactive”. The outcome [7] was “inactive”, the AC50 [8] was 8.03 µM (active) and 15 µM (active) and the outcome [9] was “inactive”. The outcome [10] was “inactive”, the outcome [11] was “inactive” and the outcome [12] was “inactive”. For the same compound, the outcome [13] was “inactive”, the outcome [14] was “inactive” and the outcome [15] was “inactive”. For the same compound, the outcome [16] was “inactive”, the outcome [17] was “inactive” and the outcome [18] was “inactive”. The outcome [19] was “inactive”.

In the case of `O=S(=O)(O)CCC(F)(F)C(F)(F)C(F)(F)C(F)(F)C(F)(F)C(F)(F)F`, the outcome [2] was “inactive”, the outcome [3] was “inactive” and the outcome [4] was “inactive”. The outcome [5] was “inactive”, the outcome [6] was “inactive” and the outcome [7] was “inactive”. For the same compound, the AC50 [8] was 1.38 µM (active), the outcome [8] was “inactive” and the outcome [9] was “inactive”. For the same compound, the outcome [10] was “inactive”, the outcome [11] was “inactive” and the outcome [12] was “inactive”. For the same compound, the outcome [13] was “inactive”, the outcome [14] was “inactive” and the outcome [15] was “inactive”. For the same compound, the outcome [16] was “inactive”, the outcome [17] was “inactive” and the outcome [18] was “inactive”. The outcome [19] was “inactive”.
